From publication PMC5540273 (PLoS ONE, 2017)

tested on: SNRK; conditions: concentration: 1 μM, replicates: in singlicate; n = 1
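Note: KINOMEscan kinase panel screen.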

Structure (SMILES) | %Inh [%]
O=C1NC(=O)C(N2CCc3ccccc32)=C1c1cccc(Cl)c1 [SB-408010] | 0
Cl.Oc1cccc(Nc2ccnc3cc(-c4ccncc4)ccc23)c1 [GW494601] | 0
COc1ccc(COc2cc(-n3cnc4ccccc43)sc2C(N)=O)cc1 [GSK1024304] | 0
COc1ccc(Nc2ncc(C#N)c(Nc3ccccc3C(N)=O)n2)cc1N1CCN(C)CC1.Cl [GSK1558669] | 85
Cc1cn2c(=O)cc(N3CCOCC3)nc2n1Cc1cccc(Cl)c1Cl [GSK2334006] | 1
N#Cc1c(N2CCOCC2)sc(-c2ccn[nH]2)c1-c1ccc(Cl)cc1 | 12
N#Cc1ccc(-c2cc(-c3c[nH]nc3-c3ccccn3)ccn2)cc1 [GW693028] | 0
Cc1nnc(-c2ccc3occ(-c4ccc(C(C)O)cc4)c3c2)o1 (centres unmarked) | 9
Cc1c(Cn2c(C)nn3c(=O)cc(N4CCOC(C)C4)nc23)cccc1C(F)(F)F (centres unmarked) [GSK2344444] | 0

tested on: SRC; conditions: concentration: 1 μM, replicates: in singlicate; n = 1

Structure (SMILES) | %Inh [%]
Cc1cccc(-c2nc(-c3ccc(S(C)(=O)=O)cc3)sc2-c2ccncc2)c1 | 8
CN1c2ccc(CNc3ccc(F)cc3)cc2-c2c(cnn2C)S1(=O)=O | 0
O=C1Cc2cc(Nc3nc(NCc4cccc(S(=O)(=O)C(F)(F)F)c4)ncc3C(F)(F)F)ccc2N1 | 0
COc1cc2c(cc1OC[C@@H](O)CO)ncc1c3ccc(C#N)cc3[nH]c21 | 0
COc1ccc(S(=O)(=O)NC2CCN(c3cc(C)nc(Nc4cccc(C#N)c4)n3)CC2)cc1.O=C(O)C(F)(F)F [GSK1653539] | 0
[2H]C([2H])(c1cccc(C(F)(F)F)c1C)n1ccn2c(=O)nc(N3CCOCC3)cc12 [GSK2336394] | 0
Cc1cccc(-c2nc(Nc3ccc4ncsc4c3)c3ccccc3n2)n1 [GW867588] | 7
COc1cc2ncn(-c3cc(OCc4sccc4Cl)c(C(N)=O)s3)c2cc1OC [GSK448459] | 0
CCc1ccnc(/C=C/c2n[nH]c3cc(Sc4ccccc4C(=O)NC)ccc23)c1 | 4
C[C@@H](Oc1cc(-n2cnc3ccc(NC(=O)NC(C)(C)C)cc32)sc1C(N)=O)c1ccccc1Cl [GSK346294] | 0
COc1cc2c(cc1OCCN1CCN(C)CC1)ncc1c3ccc(C#N)cc3[nH]c21 | 0
COCCNC(=O)c1ccc(-c2cc(C(=O)NC3CC3)cc(F)c2C)cc1 [GW868318] | 23
COc1cc(Nc2nccc(N3CCC(NC(=O)c4cccc(NC(C)=O)c4)C3)n2)cc(OC)c1OC (centres unmarked) [GSK1379754] | 25
CN1c2ccc(NCc3ccc(F)cc3)cc2-c2c(cnn2C)S1(=O)=O | 3
Cc1nnc(-c2ccc3ncc(-c4ccc(S(C)=O)cc4)n3c2)o1 (centres unmarked) | 0
O=C(NCCCN1CCOCC1)c1cccc(Nc2nccc(Nc3ccc(Oc4ccccc4)cc3)n2)c1 [GW663929] | 81
Cc1cccc(Cn2ccn3c(=O)cc(N4CCOCC4)nc23)c1 [GSK2297542] | 24
Nc1nc(-c2ccc3c(N)n[nH]c3c2)cc(N2CCCC2)n1 [GSK2227430] | 0

Structure (SMILES) | %Inh [%]
Fc1ccc(-c2ncn(CCCN3CCOCC3)c2-c2cccnc2)cc1 [SB-211743] | 0
O=C(NOCC1CC1)c1ccc(F)c(F)c1Nc1ccc(I)cc1Cl | 0
NS(=O)(=O)c1cccc(-c2ccc3ncc(N4CCOCC4)nc3c2)c1 [GSK1535721] | 0
Cn1ccc2ncnc(Oc3ccc(NC(=O)Nc4ccncc4)c(Cl)c3)c21 | 13
NS(=O)(=O)c1cccc(-c2ccc3nccc(-c4cccc(S(N)(=O)=O)c4)c3c2)c1 [GW867253] | 0
CCc1nc(-c2cccc(C)c2)c(-c2ccnc(NCc3ccccc3)c2)s1 | 7
O=C(Nc1cccc(-c2nn3ncccc3c2-c2ccnc(Nc3cccc(C(F)(F)F)c3)n2)c1)c1c(F)cccc1F [GSK299495] | 56
O=c1cc(N2CCOCC2)nc2n(Cc3cccc(F)c3)ccn12 [GSK2297430] | 12
O=C1NC(=O)C(N2CCc3ccccc32)=C1c1cccc(Cl)c1 [SB-408010] | 10
Cl.Oc1cccc(Nc2ccnc3cc(-c4ccncc4)ccc23)c1 [GW494601] | 100
COc1ccc(COc2cc(-n3cnc4ccccc43)sc2C(N)=O)cc1 [GSK1024304] | 0
COc1ccc(Nc2ncc(C#N)c(Nc3ccccc3C(N)=O)n2)cc1N1CCN(C)CC1.Cl [GSK1558669] | 100
Cc1cn2c(=O)cc(N3CCOCC3)nc2n1Cc1cccc(Cl)c1Cl [GSK2334006] | 42
N#Cc1c(N2CCOCC2)sc(-c2ccn[nH]2)c1-c1ccc(Cl)cc1 | 0
N#Cc1ccc(-c2cc(-c3c[nH]nc3-c3ccccn3)ccn2)cc1 [GW693028] | 0
Cc1nnc(-c2ccc3occ(-c4ccc(C(C)O)cc4)c3c2)o1 (centres unmarked) | 18
Cc1c(Cn2c(C)nn3c(=O)cc(N4CCOC(C)C4)nc23)cccc1C(F)(F)F (centres unmarked) [GSK2344444] | 0
